# This is a sample that favours compounds with a hit; in the whole collection about 10% have one here.
# Gal4-VP16 FLuc = VP16 counterscreen qHTS for inhibitors of ROR gamma transcriptional activity | Potency, µM (series often up to 53.6 µM), without a hit: at the top dose activity, negative = inhibition, actives largely listed as inhibitors | Drosophila S2 Gal4-VP16 UAS-luciferase, luminescence, 20 h | hit rate 3.5% among 310,000;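 also: Gal4-VP16 expression switched on by copper sulfate through the metallothionein promoter; % is scaled to controls: 0 for no effect and ±100 for the full control effect; nearly all actives have a fitted effect of over 50% in size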
# KB-3-1 cytotox = qHTS assay for MDR1-selective chemotherapeutics: Primary screen using the parental adenocarcinoma cell KB-3-1 | KB-3-1 viability, CellTiter-Glo ATP luminescence, 72 h | Potency, µM (top dose mostly 46.1 µM), actives largely listed as cytotoxic | hit rate 1.4% among 400,000; also: % is scaled to controls: 0 for no effect and ±100 for the full control effect; nearly all actives have a fitted effect of over 60% in size
#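 KB-3-1 cells, DMEM (no phenol red) + 10% FBS; compound by pin transfer, 72 h, 37 °C. Readout: CellTiter-Glo luminescence after 10 min. Data normalized, curve-fitted.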
# RORg inh = qHTS for inhibitors of ROR gamma transcriptional activity. hit rate 5.4% among 310,000. Drosophila S2 Gal4-RORgamma UAS-luciferase reporter, 20 h. AID 2551, 2010. Nuclear receptor ROR-gamma (Mus musculus), P51450. Potency, µM (doses to about 53.6 µM), without a hit: at the top dose activity change, negative = inhibition, usual class: inhibitors; also: % is scaled to controls: 0 for no effect and ±100 for the full control effect; nearly all actives have a fitted effect of over 60% in size
# Target sequence (P51450 whole entry, looked up, the tested form may be a part): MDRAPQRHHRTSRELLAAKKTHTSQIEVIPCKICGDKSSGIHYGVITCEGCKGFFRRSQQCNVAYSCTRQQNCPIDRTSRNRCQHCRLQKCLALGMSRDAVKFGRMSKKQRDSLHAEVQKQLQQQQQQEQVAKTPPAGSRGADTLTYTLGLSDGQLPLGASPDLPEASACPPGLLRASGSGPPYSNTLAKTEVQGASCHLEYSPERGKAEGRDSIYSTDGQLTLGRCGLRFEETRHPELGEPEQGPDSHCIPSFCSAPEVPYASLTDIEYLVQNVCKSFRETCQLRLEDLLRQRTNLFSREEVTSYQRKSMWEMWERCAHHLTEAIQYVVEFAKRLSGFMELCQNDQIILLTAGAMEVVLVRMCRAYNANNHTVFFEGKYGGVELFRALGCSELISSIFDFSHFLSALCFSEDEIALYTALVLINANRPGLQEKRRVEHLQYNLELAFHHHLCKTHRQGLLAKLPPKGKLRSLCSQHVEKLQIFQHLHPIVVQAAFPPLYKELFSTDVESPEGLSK
#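 Stable Schneider cell line, Gal4 DNA-binding domain fused to ROR gamma, UAS-luciferase. Cmpd 1 hr RT → CuSO4 700 uM final → 20 hr RT → luciferase reagent 10 min → luminescence.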
# SW480 rerep = A quantitative high throughput screen for small molecules that induce DNA re-replication in SW480 colon adenocarcinoma cells | Potency, µM (highest dose often 46.1 µM), for the others: at the top dose re-replication activation, hits mostly activators | hit rate 1.8% among 340,000 | AID 624297, 2012 | SW480 DNA re-replication, Hoechst DNA content imaging, 48 h; also: % of control where 0% means no effect; nearly all actives have a fitted effect of over 55% in size
#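 First, 250 cells per well were seeded. Next, compound or vehicle (23 nL) was pinned in, plates sat 48 hr at 37 C. Finally Hoechst was added for 40 min before fluorescence scanning.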
# MCF10A rerep = A quantitative high throughput screen for small molecules that induce DNA re-replication in MCF 10a normal breast cells; MCF 10A DNA re-replication, Hoechst nuclear intensity, 48 h; Potency, µM (titrated, usually from 46.1 µM), without a hit: at the highest dose activity, positive = re-replication, hits mostly activators; hit rate 2.9% among 350,000; AID 624296, 2012; also: % of control where 0% means no effect; nearly all actives have a fitted effect of over 50% in size
# KB-V1 MDR tox = qHTS assay for MDR1-selective chemotherapeutics: Primary screen using the drug-selected MDR subline cells KB-V1. hit rate 3.4% among 400,000. Potency, µM (top dose mostly 46.1 µM), hits mostly cytotoxic. KB-V1 MDR cells viability, CellTiter-Glo, 72 h. AID 1347076, 2019; also: % is scaled to controls: 0 for no effect and ±100 for the full control effect; nearly all actives have a fitted effect of over 60% in size
#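 Cytotoxicity toward P-gp-expressing KB-V1 cells was determined as loss of CellTiter-Glo luminescence after 72 h at 37 degrees C. Compounds were tested in quantitative HTS format across a concentration range, with curves fitted to normalized data.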
# * hit, by the source's call; i = inactive; ? = inconclusive; . = no result shown; [ ] = another dose, or the depositor's remark. Calls follow the shape of the dose curve; as a rule, active = well fitted curve in the direction sought with a large enough effect; inconclusive = small, poorly fitted or top-dose-only effect, or another doubt; inactive = no such curve, though single readings can be large; an effect the other way counts as inactive or inconclusive. Potency is read from the fitted curve at half-maximal effect.
SMILES,Gal4-VP16 FLuc,KB-3-1 cytotox,RORg inh,SW480 rerep,MCF10A rerep,KB-V1 MDR tox
Cc1cc(C)n(CC(=O)N2c3ccccc3Sc3ccccc32)n1,-29.6%,i,7.08µM*,1.1%[9.22 µM],-2.4%,i
COc1cccc(-c2nc(NCCNC(C)=O)c3ccccc3n2)c1,-11.2%,.,7.6%,.,.,.
CCOC(=O)Nc1ccc(/C=C/c2ccnc3ccccc23)cc1,.,i,.,.,.,i
O=C(/C=C/[C@H]1O[C@@H](n2ccc(=O)[nH]c2=O)[C@H](O)[C@@H]1O)NCc1cccs1,.,i,.,.,.,i
CC(C)c1ccc(/C=C/C2=NNC(=O)CC2)cc1,-12.9%,0.731µM*,?,?,?,0.184µM*
Cc1occc1C(=O)N/N=C/C1=C(N2CCOCC2)C(=C\c2ccc(Cl)cc2Cl)/CC1,18.3%,i,-11.9%,2.91µM*,2.06µM*,?
COC(=O)N/N=C/c1cc(N=Nc2ccccc2)ccc1O,?,i,1.12µM*,-1.1%,11.9%,i
COc1ccc(-n2c(=O)c(-c3cn(C)c4ccccc34)nc3cncnc32)cc1,-4.1%,.,28.0%,.,.,.
Cc1ccccc1CN(c1ccc(C(=O)Nc2ccccc2C(=O)NCc2ccco2)cc1)S(C)(=O)=O,-12.2%,i,-13.4%,-12.4%,20.7%,8.2µM*
COc1ccc(C(=O)N/N=C(\C)c2ccccn2)cc1OC,0.562µM*,?,0.355µM*,?,?,2.31µM*
COc1ccc(C(C)(NC(C)=O)c2nc(-c3cc(F)cc(F)c3)cs2)cc1 (centres undefined),.,i,.,.,.,i
Cc1ccccc1OCC(=O)Nc1sc2c(c1C#N)CC(C)(C)NC2(C)C,?,i,-34.9%,?,20.6µM*,i
Cc1ccc(-c2nc(Nc3ccc(O)cc3)c3ccccc3n2)cc1,0.8%,?,-13.2%,?,?,?
CC(C)Cn1c(-c2nn(C)cc2Cl)n[nH]c1=S,?,i,11.2µM*,-10.5%,-0.1%,i
CC(C)(C)OC(=O)N/N=C/c1cccn1-c1ccc([N+](=O)[O-])cc1,-3.5%,i,21.3%,?,28.3%,i
c1ccc(CNc2nc3ccccc3n2CCN2CCOCC2)nc1,-4.9%,i,3.4%,?,23.1µM*,i
Cc1nc(C)c(-c2csc(NCc3ccccc3)n2)s1,-5.5%,i,-28.7%,-0.4%,-0.5%,i
CC1(C)CCC[C@@](C)([C@H]2CC[C@]3(C)[C@@H]2[C@H](O)C[C@@H]2[C@@]4(C)CC[C@H](O)C(C)(C)[C@@H]4CC[C@]23C)O1,5.3%,.,19.7%,.,.,.
O=S(=O)(Nc1nc2ccccc2nc1N1CCN(c2ccccc2)CC1)c1ccc(F)cc1,-2.7%,?,77.3%,-695.4%,15.2%,5.17µM*
Cc1cccc(NC(=O)c2ncn3c2C(=O)N[C@@H](C)C3)c1,.,i,.,.,.,i
CCOc1ccc(OCC)c(NC(=O)CCn2c(=O)oc3ccccc32)c1,-0.4%,i,29.7%,-0.5%,-2.7%,8.2µM*
COc1cc(/C=N/Nc2ccccc2[N+](=O)[O-])cc(OC)c1O,0.5%,i,28.6%,-3.8%,-0.9%,i
CC(=O)Nc1ccc(S(=O)(=O)Nc2cccc(-c3ccc(N4CCCCCC4)nn3)c2)cc1,.,i,.,.,.,i
C[C@H](NC(=O)c1ccccc1)C(=O)Nc1nc(-c2ccccn2)cs1,-6.7%,i,-3.7%,-0.2%,-3.3%,?
CC(C)Oc1ccc(CNC(=O)c2ccc(NC(=O)N3CCSc4ncccc43)cc2)cc1,.,i,.,.,.,i
SMILES,Gal4-VP16 FLuc,KB-3-1 cytotox,RORg inh,SW480 rerep,MCF10A rerep,KB-V1 MDR tox
CCOC(=O)c1c(C)c(-c2ccccc2)n(CC(=O)Nc2ccc(OCC)cc2)c1C,.,i,.,.,.,i
CN(Cc1cccnc1)Cc1cn(C)nc1-c1ccc(Oc2ccccc2)cc1,1.1%,i,-2.5%,7.6%[1.84 µM],-19.3%,i
O=C(NC(=S)NNC(=O)c1ccccc1O)c1ccco1,3.55µM*,i,-18.6%,5.0%,8.2%,?
Cc1ccc(NC(=S)N(CCN2CCCCC2)Cc2ccco2)cc1Cl,?,i,14.1µM*,7.2%,?,?
O=C(O)c1c2c(nc3ccccc13)/C(=C/c1ccc(O)cc1)CC2,12.6µM*,i,7.94µM*,?,?,i
CC(=O)Oc1ccc(/C=C2/CCc3ccccc3C2=O)cc1,10µM*,i,8.91µM*,-13.0%,?,i
Cc1ccc(C(=O)c2cn(Cc3c(F)cccc3Cl)c3nc(C)ccc3c2=O)cc1,.,i,.,.,.,i
O=c1c(-c2cc3ccccc3o2)[n+]([O-])c2ccccc2n1OCc1ccccn1,-0.4%,i,-2.6%,1.9%,?,3.66µM*
Clc1ccccc1Cn1nc(-c2ccccc2)nc1-c1ccccc1,3.2%,i,?,4.0%,25.3%,14.6µM*
COc1ccc(OC)c(-c2cc(C(=O)Nc3cccc(Cl)c3C)no2)c1,.,i,.,.,.,i
Cc1onc(-c2ccccc2)c1C(=O)N/N=C(\N)COc1ccc(Cl)cc1,1.26µM*,?,1µM*,12.4%,14.8%,14.6µM*
Cc1cc(Nc2ccccc2F)n2nc(Cc3ccc(Cl)cc3)nc2n1,.,i,.,.,.,i
COc1cc2[nH]c(=O)n(Cc3ccc(C(=O)NCc4ccccc4)cc3)c(=O)c2cc1OC,.,i,.,.,.,?
COc1cc(NC(=O)C2(C)CCCN(C(C)C)C2)cc(OC)c1OC (centres undefined),.,i,.,.,.,i
Cc1noc(C)c1-c1ccc2ncnc(NCCN3CCOCC3)c2c1,28.1%,.,?,.,.,.
FC(F)Sc1ccc(NC(=S)NCC2CCCCC2)cc1,10µM*,?,8.91µM*,?,?,i
C#C[C@@]1(O)CCC2C3CCc4cc(O)ccc4C3CC[C@@]21C (some centres undefined),0.3%,.,-0.5%,.,.,.
COc1ccc(-c2cnc3c(NC=O)cc(-c4ccc(F)cc4)cn23)cc1OC,.,0.206µM*,.,.,.,?
CC1CCCCC1NC(=O)CN1CCN(S(=O)(=O)c2ccc(Br)s2)CC1 (centres undefined),.,?,.,1.4%,2.1%,9.2µM*
COc1ccc(C(C(=O)Nc2ccc(F)cc2)N2CCN(C(=O)c3ccco3)CC2)cc1 (centres undefined),.,i,.,.,.,i
Cc1ccc(-c2nc3ccccc3o2)cc1NC(=S)NC(=O)/C=C/c1ccco1,?,13µM*,2µM*,8.2µM*,7.31µM*,?
